# Only some compounds are listed: those with a hit (about 7.5% of all), similar ones and a draw of the others.
# ELG1 genotoxic – qHTS screen for small molecules that induce genotoxicity in human embryonic kidney (HEK293T) cells expressing luciferase-tagged ELG1; HEK293T ELG1-luciferase reporter, luminescence, 16 h; Potency, µM (titrated, usually from 46 µM), for inactives: top-dose activity change, positive = activation, most hits filed as activators; AID 504466, 2011; 1.3% of 330,000 active; further: % of control where 0% means no effect; nearly all actives have a fitted effect of over 60% in size
#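 Cells (2,000/well) expressing the ELG1-luciferase fusion are dosed by pin tool and kept 16 hr at 37 °C, 5% CO2. Signal comes from ONE-Glo luciferase reagent after 30 min at room temperature.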
# NPC1 prom act – qHTS Assay for NPC1 Promoter Activators; Potency, µM (top dose mostly 9.22 µM), for inactives: at the top dose activation, most hits filed as activators; Huh7 NPC1 promoter luciferase reporter, 24 h; 2.4% of 320,000 active; AID 485313, 2010; further: % of control where 0% means no effect; nearly all actives have a fitted effect of over 60% in size
#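 Cells: Huh7 expressing luciferase under the NPC1 promoter, 1500/well. Seeded 2 h, compound added, incubated 24 h at 37 °C. Luciferase reagent, 10 min ambient, then luminescence.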
# KinaseGlo FLuc – Counterscreen for Luciferase (Kinase-Glo TM) Inhibition | Luciferin 4-monooxygenase (Photuris pensylvanica), Q27757 | Kinase-Glo luciferase, ATP luminescence, 8 min | Potency, µM (top dose mostly 38.3 µM), without a hit: top-dose activity change, negative = inhibition, actives largely listed as inhibitors | 0.28% of 200,000 active; further: on the % scale 0 is the no-effect control and ±100 the full control effect; nearly all actives have a fitted effect of over 60% in size
#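 Kinase-Glo luciferase light output from ATP and luciferin was measured with 10 uM ATP, within the enzyme's linear range. Buffer: 50 mM imidazole pH 7.2, 50 mM KCl, 7 mM MgCl2, 0.01% Tween 20, 0.05% BSA; luminescence read after 8 min at ambient temperature.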
# Rab9 prom act – qHTS Assay for Rab9 Promoter Activators; Huh7 Rab9 promoter-luciferase reporter, luminescence, 24 h; AID 485297, 2010; Potency, µM (titrated, usually from 9.22 µM), for the others: at the highest dose activation, negative = inhibition, hits mostly activators; 2.8% of 320,000 active; further: % of control where 0% means no effect; nearly all actives have a fitted effect of over 60% in size
#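 Using Huh7 cells stably transfected with Rab9 promoter–luciferase, compounds were incubated 24 h at 37 °C, 5% CO2; luciferase luminescence was read 10 min after reagent addition.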
# SMN2 splice enh – qHTS Assay for Enhancers of SMN2 Splice Variant Expression; HEK293 SMN2-luciferase splicing reporter, luminescence, 30-36 h; Potency, µM (highest dose often 46.1 µM), for the others: at the top dose activity change, positive = activation, most hits filed as activators; 2.8% of 210,000 active; AID 1458, 2008; further: % of control where 0% means no effect; nearly all actives have a fitted effect of over 55% in size
#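 HEK293 cells carry an SMN2 […]–luciferase reporter in which exon 7 inclusion puts luciferase in frame. Cells were plated 10-12 h before compound addition, then incubated 30-36 h at 37C. ONE-Glo luminescence was read; sodium butyrate at 4.5 mM final served as control.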
# FLuc modulator – qHTS profiling assay for firefly luciferase inhibitor/activator using purifed enzyme and Km concentrations of substrates (counterscreen for miR-21 project); Luciferin 4-monooxygenase (Photinus pyralis), P08659; purified FLuc, Km substrates, luminescence inhibition; Potency, µM (doses to about 57.5 µM), for the others: at the top dose activity change, negative = inhibition, usual class: inhibitors; 6.9% of 360,000 active;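 further: plate controls were vehicle for no effect and reference inhibitor for full effect; nearly all actives have a fitted effect of over 55% in size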
# Target sequence (P08659 whole entry, looked up): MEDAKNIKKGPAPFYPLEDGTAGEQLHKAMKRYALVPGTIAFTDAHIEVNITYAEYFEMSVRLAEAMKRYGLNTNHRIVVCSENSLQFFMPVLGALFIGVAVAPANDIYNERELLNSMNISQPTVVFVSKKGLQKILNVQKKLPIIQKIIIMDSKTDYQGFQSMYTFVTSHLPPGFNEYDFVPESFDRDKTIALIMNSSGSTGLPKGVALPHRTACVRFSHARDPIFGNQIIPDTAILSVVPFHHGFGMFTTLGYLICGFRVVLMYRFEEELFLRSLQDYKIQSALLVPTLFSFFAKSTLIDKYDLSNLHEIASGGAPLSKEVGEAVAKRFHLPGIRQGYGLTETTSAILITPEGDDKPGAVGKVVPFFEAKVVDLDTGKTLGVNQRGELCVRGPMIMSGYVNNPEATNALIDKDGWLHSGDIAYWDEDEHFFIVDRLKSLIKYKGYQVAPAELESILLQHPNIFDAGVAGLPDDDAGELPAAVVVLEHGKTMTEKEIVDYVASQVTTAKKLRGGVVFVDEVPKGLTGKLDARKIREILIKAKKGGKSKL
#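 Purified P. pyralis luciferase, 10 nM final, with Km-level 10 uM D-luciferin and 10 uM ATP in 50 mM Tris acetate pH 7.5, 10 mM Mg acetate, 0.01% Tween-20, 0.05% BSA; 6-point qHTS titration about 60 µM downward; luminescence read.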
# Active calls of the source: *; ? = inconclusive; / = no result given. The call rests on the fitted dose curve; in most records, active means well fitted curve in the direction sought with a large enough effect; inconclusive means small, poorly fitted or top-dose-only effect, or another doubt; inactive means no such curve, though single readings can be large; an effect the other way counts as inactive or inconclusive. Potency means the concentration at half of the fitted maximal effect.
SMILES,ELG1 genotoxic,NPC1 prom act,KinaseGlo FLuc,Rab9 prom act,SMN2 splice enh,FLuc modulator
Cc1ccc(NC2(c3ccccc3)C(=O)c3ccccc3C2=O)cc1F,/,/,/,/,8%,3%
CCOc1ccc(-c2nnc(SCC(=O)NC3CC3)o2)cc1,7%,-8%,/,-7%,/,?
Cc1ccc(NC(=O)c2onc(C)c2Cl)cc1,16µM*,15%,-5%,?,14µM*,13µM*
C/C(=N\NC(=O)CSc1nc(C)[nH]c1[N+](=O)[O-])c1ccc(F)cc1,-6%,24%,/,?,/,15µM*
Cc1nc(SCCc2nc3ccccc3[nH]2)c2oc3ccccc3c2n1,0%,/,/,/,/,/
COc1ccc(Nc2nc(-c3sc(C)nc3C)cs2)cc1,8%,-26%,/,-17%,/,15µM*
Cc1c(C(=O)N2C[C@@H](C)O[C@@H](C)C2)oc2c(F)cccc12,?,?,/,?,/,15µM*
COc1ccc(Cl)cc1N1C(=O)/C(=C\c2sccc2C)N=C1SCC(=O)NC1CC1,-2%,7%,-2%,-4%,-10%,3%
CC(=O)NC1=C(Nc2ccc(N(C)C)cc2)C(=O)c2ccccc2C1=O,7%,26%,/,?,/,12µM*
CC(C)CSc1nnc2c(n1)[nH]c1ccccc12,0.65µM*,3.5µM*,-10%,0.71µM*,2.2µM*,0.67µM*
CCOC(=O)c1[nH]c(C)c(C(=O)O)c1C,-4%,0%,2%,-4%,-9%,0%
Cc1cccc(-c2cc(C(=O)N3CCCc4ccccc43)c3ccccc3n2)c1,1%,0%,/,2%,/,12µM*
COc1ccc(NC(=O)c2csc3c2CCCCC3)cc1,/,/,/,/,7.9µM*,5.4µM*
CCOc1ccc(-n2nc(CO)c(C(=O)NCCCc3ccccc3)n2)cc1,/,/,/,/,-1%,5.4µM*
CC(C)c1ccc(NC(=O)Nc2cnccn2)cc1,?,?,/,?,/,6.7µM*
Nc1c(C(=O)Nc2ccc3c(c2)OCCO3)nnn1Cc1ccccc1Cl,17%,2.8µM*,/,2.2µM*,/,?
C/C(=N/NC(=O)c1cccs1)c1c(C)[nH]n(-c2nc3ccccc3s2)c1=O,?,2µM*,10µM*,2µM*,11µM*,0.6µM*
CCCNS(=O)(=O)c1cccc(C(=O)NNC(=O)c2cc(C)oc2C)c1,1%,0%,/,0%,/,9%
CCC1CSC(Nc2ccc(C(=O)/C=C/c3cccc(C)c3)cc2)=N1 (stereo not given),13%,-4%,3%,-3%,-59%,?
Cc1[nH]n(-c2ccccc2)c(=O)c1C(c1cc(Cl)ccc1O)c1c(C)[nH]n(-c2ccccc2)c1=O,/,/,/,/,3%,19µM*
c1ccc(CCNc2ncnc3c2cnn3-c2ccccc2)cc1,?,3.2µM*,2%,1.6µM*,11µM*,6.7µM*
O=c1c2c3c(sc2nc2sc(C4CC4)nn12)CCCC3,5.8µM*,2.5µM*,-5%,4µM*,7.9µM*,3µM*
CCOc1cccc2cc(C(=O)NCc3ccc(C)cc3)c(=N)oc12,3%,-5%,/,-3%,/,15µM*
Nc1nnc(-c2ccncc2)s1,0%,-5%,-5%,3%,24%,6%
Cc1ccc2c(c1Br)/C(=N/N1C(=O)c3ccccc3C1=O)C(=O)N2,11%,1%,-6%,-1%,27%,2.4µM*
SMILES,ELG1 genotoxic,NPC1 prom act,KinaseGlo FLuc,Rab9 prom act,SMN2 splice enh,FLuc modulator
O=C(N=C1SC2CS(=O)(=O)CC2N1c1ccccc1C(F)(F)F)C1CCCO1 (stereo not given),1%,0%,/,4%,/,1%
Cc1ccc(N=c2c([N+](=O)[O-])nn(-c3ccc(Cl)cc3)n2O)cc1C,-4%,1.6µM*,-3%,1.3µM*,4%,-10%
COc1ccc(OC)c(-c2csc(NC(=O)Cc3ccccc3OC)n2)c1,6%,0%,/,0%,/,9.5µM*
COc1ccc2oc(C(=O)Nc3nc(C)cs3)c(C)c2c1,?,2.5µM*,/,5.6µM*,/,0.6µM*
CC1Cc2ccccc2N1C(=O)COc1ccc2c(c1)OCO2 (stereo not given),?,3.2µM*,-1%,?,?,17µM*
N#C/C(=C\c1ccc(OC(F)F)cc1)C(=O)N1CCCCC1,15%,0%,/,-6%,/,13µM*
Cn1c(NCc2ccc(Cl)cc2)nc2ccccc21,?,2.5µM*,-2%,3.5µM*,11µM*,9.5µM*
COC(=O)c1ccccc1NC(=O)c1ccc2c(c1)OCCCO2,?,?,/,2µM*,/,19µM*
O=C(c1ccc(N2CCOCC2)cc1)c1cccs1,?,0.89µM*,-20%,1.1µM*,2.5µM*,1.9µM*
COC(=O)c1cc(NC(=O)c2ccc(-c3ccccc3)cc2)ccc1Cl,-1%,-1%,2%,-5%,-61%,-2%
CCN(CC)C(=O)Cn1cc(C(=O)C(=O)Nc2ccc3c(c2)OCCO3)c2ccccc21,-1%,30%,/,?,/,3.4µM*
COCCNC(=S)N/N=C(\C)c1ccccc1O,5%,25%,3%,0%,29%,17µM*
CCOc1ccc(NC(=O)Cn2c(CCC(=O)O)ccc2-c2ccc(C)cc2)cc1,/,/,/,/,-9%,-20%
Cc1cccc(NC(=S)NC(=O)C2CC2)c1,?,27%,/,20%,/,?
Cc1cc(C(=O)Nc2ccc3c(c2)OCO3)no1,-19%,0%,/,1%,/,-5%

# Screening data from PubChem.
